TROY NFkB inh – TROY signaling inhibition. Q293 LMP1-TROYcd NF-kB luciferase reporter, 4 h. inhibition, % at 10 µM. hit rate 0.98% among 360,000;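 active = compounds whose plate-normalised and pattern-corrected inhibition of the luciferase reporter signal at the single screening dose is 50% or more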
HIF-2a block – HIF-2a inhibition; 786-0 RCC cells HIF-2a reporter, luciferase luminescence, overnight; inhibition, % at 18.8 µM; hit rate 0.72% among 360,000; AID 624352;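 active = inhibition of the luminescence signal of 40% or more relative to plate controls, in a single-dose primary screen at 18.75 µM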
Peg3 prom inh – inhibitors of Peg3 promoter; HeLa PEG-Prom luciferase reporter, luminescence, overnight; inhibition, % at 20 µM; hit rate 1.7% among 360,000; AID 588405;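 active = inhibition of at least 50% at 20 µM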
TWEAK Fn14 block – inhibitors of TWEAK-Fn14 interaction signaling | TWEAK-stimulated Fn14 reporter cells, luciferase luminescence, 8 h | inhibition, % at 10 µM | hit rate 2% among 360,000 | AID 1159606; in the data active = inhibition above about 50%
CF NFkB inh – cystic fibrosis NF-kB activation inhibition. inhibition, % at 5 µM. KKLEB NF-kB-GFP reporter, PAF-induced, GFP fluorescence overnight. hit rate 0.86% among 360,000. AID 588850;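 active = at least 50% inhibition at 5 µM, scaled per plate between neutral and stimulator controls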;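 also: PAF is a Pseudomonas aeruginosa culture filtrate used as stimulus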
KKLEB tox – CF airway cell cytotoxicity counter-screen | KKLEB CF airway cells viability, ATPlite luminescence, overnight; hits give low values; cells stimulated with P. aeruginosa culture filtrate | activity change (cytotoxicity), % at 5 µM | hit rate 0.36% among 360,000 | AID 602141;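 active = corrected activity change at or below -50% at 5 µM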
A number is an active result; i = inactive. The list is not random: actives were taken first. Their share in the collection is about 4%.

SMILES | TROY NFkB inh | HIF-2a block | Peg3 prom inh | TWEAK Fn14 block | CF NFkB inh | KKLEB tox
COC(=O)C1=C(c2ccc(F)cc2OCc2ccccc2)C[C@@H]2CC[C@H]1N2C(=O)N1CCC(O)(c2ccc(Cl)cc2)CC1 | i | i | i | 56 | i | i
O=C1NC(=O)N(c2ccccc2)C(=O)/C1=C/C=C/c1ccco1 | i | i | i | i | i | i
Cc1cccc(N2C(=O)NC(=O)/C(=C\C=C\c3ccco3)C2=O)c1 | i | i | i | i | 87.5 | i
CC(C)(C)n1cccc1/C=C1\C(=O)NC(=O)N(c2ccccc2)C1=O | i | i | i | i | i | i
Nc1ccc(C2(c3ccc(N)cc3)c3ccccc3-c3ccccc32)cc1 | i | i | i | 83 | 75 | -57
CCN(CC)c1ccc(C=C2C(=O)NC(=S)NC2=O)cc1 | i | 67.8 | 103.8 | i | 65.7 | i
COc1ccc(/C=C2\C(=O)NC(=S)N(C)C2=O)cc1C | i | i | i | i | i | i
CC(ON1CC1(C(F)(F)F)C(F)(F)F)(C(N)=O)C(N)=O (stereo unspecified) | i | i | i | i | i | i
CN(C)CCN(CC1CCCN(Cc2ccccc2F)C1)C(=O)Cc1c(F)cccc1F (stereo unspecified) | i | i | i | i | i | i
Clc1ccc(COC(Cn2ccnc2)c2ccc(Cl)cc2Cl)cc1 (stereo unspecified) | i | i | i | i | i | i
C/C(=C\c1ccc(N(C)C)cc1)[N+](=O)[O-] | i | 93 | 101 | i | i | i
CCc1ccc(-c2nn(Cc3ccccc3)cc2C=O)cc1 | i | i | i | i | i | i
CC1(C)C[C@H]2C=C(C=O)[C@]3(C=O)C[C@]3(C)[C@H]2C1 | i | i | 105 | 84 | 77 | i
CN1C(=O)/C(=C/c2ccc(Cl)s2)C(=O)NC1=S | i | i | 55.4 | i | 65.7 | i
O=[N+]([O-])c1ccc(N(CCO)CCO)c2c1no[n+]2[O-] | i | 50.6 | 98.7 | i | i | i
COc1cc(C2c3cc4c(cc3CC3COC(=O)C32)OCO4)cc(OC)c1OC (stereo unspecified) | i | i | i | i | i | i
COC(=O)c1ccc(NC(=O)CSc2nc3ccc(N4C(=O)C5C6C=CC(C6)C5C4=O)cc3s2)cc1 (stereo unspecified) | 57 | i | 105 | 91 | i | i
CCN1C[C@@]2(COC)C3[C@@H](OC)[C@H]4[C@@H]1[C@@]3(C1C[C@@]3(O)[C@H](OC(=O)c5ccccc5)C1[C@]4(OC(C)=O)[C@@H](O)[C@H]3OC)[C@@H](OC)C[C@H]2O (stereo partly specified) | i | i | i | i | i | i
CN=C1CN(O)C(c2ccccc2)c2cc(Cl)ccc2N1 (stereo unspecified) | i | i | i | i | i | i
COc1cc2c(c(OC)c1OC)-c1ccc(O)c(=O)cc1C(NC(C)=O)CC2 (stereo unspecified) | i | i | i | i | 54 | i
CCCNC(=O)N1[C@H]2CC[C@@H]1C(C(=O)OC)=C(c1ccccc1)C2 | i | i | i | i | i | i
CCCNC(=O)c1c(N)n(Cc2ccc3c(c2)OCO3)c2nc3ccccc3nc12 | 57.5 | i | i | i | 51.0 | -64.5
COCCN1C(=O)/C(=C/c2c(OC)cc(OC)cc2OC)C(=O)N(c2ccccc2)C1=O | i | i | i | 70 | i | i
Cc1ccc2c(C)c3ccc4ccccc4c3c[n+]2c1 | i | i | 55 | i | i | i
COC(=O)C1=C(c2ccc(F)cc2OCc2ccccc2)C[C@@H]2CC[C@H]1N2C(=O)N1CCOCC1 | i | i | i | i | i | i
SMILES | TROY NFkB inh | HIF-2a block | Peg3 prom inh | TWEAK Fn14 block | CF NFkB inh | KKLEB tox
CN(C)c1ccc(C=C2C(=O)NC(=S)NC2=O)cc1 | i | i | 88.6 | i | i | i
CN(C)c1ccc(/C=C/C=C2/C(=O)NC(=O)N(c3ccccc3)C2=O)cc1 | i | i | 103.3 | 92.2 | 70.5 | i
CC(=O)OC1CC(OC2C(O)CC(OC3C(O)CC(OC4CCC5(C)C(CCC6C5CC(O)C5(C)C(C7=CC(=O)OC7)CCC65O)C4)OC3C)OC2C)OC(C)C1OC1OC(CO)C(O)C(O)C1O (stereo unspecified) | i | 87.2 | 94.7 | 78.3 | 86.5 | i
Clc1ccc(C(c2ccc(Cl)cc2)n2cc[n+](CC(OCc3ccc(Cl)cc3Cl)c3ccc(Cl)cc3Cl)c2)cc1 (stereo unspecified) | 79.5 | 97.1 | 101.7 | 76.7 | 55.7 | i
C=CCN1C(=O)/C(=C/c2ccc(Br)s2)C(=O)NC1=S | i | i | i | i | i | i
COC1=CCC2([N+](=O)[O-])CN(C)CC1([N+](=O)[O-])C2 (stereo unspecified) | i | i | i | i | i | i
Cc1cc(OCC(=O)N2CCC(C(N)=O)CC2)c2c3c(c(=O)oc2c1)CCCC3 | i | i | i | 90.8 | i | i
CC(C)CNC(=O)c1c(N)n(Cc2ccco2)c2nc3ccccc3nc12 | i | i | i | i | i | i
C[C@]12CC[C@@H]3c4ccc(O)c(O)c4CC[C@H]3[C@@H]1CC[C@@H]2O | i | i | i | 55 | i | i
NC(N)=N/N=C/c1ccc(N(c2ccccc2)c2ccccc2)cc1 | 69 | 95 | 105 | i | i | i
N#Cc1cn(C2OC(CO)C(O)C2O)c2ncnc(N)c12 (stereo unspecified) | 51.7 | i | 95.7 | 71.6 | 95.5 | i
N=Cc1c(O)n(-c2ccc(C34CC5CC(CC(C5)C3)C4)cc2)c(=O)[nH]c1=O | 54 | i | i | 67 | i | i
CC(=O)OC1CC2OC3C=C(C)CCC3(C)C1(C)C21CO1 (stereo unspecified) | 83.7 | 71.9 | 107.8 | 98.1 | 93.4 | i
O=C1C(=O)c2cccc3cccc1c23 | i | i | i | i | i | i
Cc1cccc(N2C(=O)NC(=O)/C(=C\c3cccn3-c3ccc(Cl)cc3)C2=O)c1 | i | i | 103.5 | 61.1 | i | i
Cc1ccc(OCCOc2cccc(C=C3C(=O)NC(=O)NC3=O)c2)c(C)c1 | i | 55 | i | 89 | i | i
Cc1ccsc1C(=O)C1CCCN(Cc2cc(C(C)C)n[nH]2)C1 (stereo unspecified) | i | i | i | i | i | i
O=C1C2CCCC1C(N1CCCCC1)CC2 (stereo unspecified) | i | i | i | i | i | i
COc1cc2cc(C(=O)N3CC(COS(C)(=O)=O)c4ccc(O)cc43)[nH]c2c(OC)c1OC (stereo unspecified) | 72.4 | 83.5 | 99.1 | 108.0 | 88.1 | -95.9
COC(=O)c1c(N)n(Cc2ccc(OC)cc2)c2nc3ccccc3nc12 | i | i | i | i | i | i
C=CCN1C(=O)NC(=O)/C(=C/C=C/c2ccccc2)C1=O | i | i | i | i | i | i
CCOC(=O)c1c(C)n(CC(O)CN2CCOCC2)c2cc(Br)c(OC)cc12 (stereo unspecified) | i | i | i | i | i | i
CC(C)CCNC(=O)c1c(N)n(Cc2ccc3c(c2)OCO3)c2nc3ccccc3nc12 | 59.7 | i | i | i | i | i
